High-throughput results deposited in PubChem BioAssay by several laboratories.
ADAM17 inh: inhibits human ADAM17; P78536; recombinant ADAM17, EDANS/DABCYL FRET peptide cleavage; inhibition, % at 6.95 µM; actives 0.83% (n = 370,000);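 active means inhibition above the mean of compounds lying between control limits plus 3 SD, set per campaign, cut at about 8.5% in these data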
NPR2 activator: GC-B (human) receptor activation; HEK293-GC-B cells, CNP EC30, cGMP TR-FRET; 0% at EC30 CNP, 100% saturating CNP; activation, % at 10 µM; actives 0.11% (n = 370,000); AID 1920062;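 active means activation at 10 µM reaching about 35% in either raw or pattern-adjusted values, limit read from the data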
FAS-TE inh: inhibitors of human fatty acid synthase thioesterase domain; AID 602261; P49327; recombinant FAS-TE, OMFH fluorogenic substrate, fluorescence endpoint; actives 0.67% (n = 360,000); inhibition, % at 15 µM;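 active means compounds whose normalised, plate-corrected inhibition of enzyme fluorescence in the single-dose primary screen is 50% or more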
GC-A act: GC-A (human) enzyme activation; P16066; actives 0.14% (n = 370,000); HEK293 GC-A cells, cGMP TR-FRET, EC30 ANP; 0% at EC30 ANP, 100% saturating ANP; activation, % at 10 µM; AID 1671463; in the data active means activation above about 40%
ADAM10 inh: inhibitors of human ADAM10. O14672. recombinant ADAM10, EDANS/DABCYL FRET peptide cleavage, 3 h. inhibition, % at 7 µM. actives 0.62% (n = 370,000);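 active means inhibition above a per-campaign cutoff equal to the mean of compounds falling between control-based bounds plus 3 SD, cut at about 20% in these data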
FAS-TE inh conf: FAS thioesterase (human) inhibition, confirmation | recombinant FAS-TE, OMFH fluorogenic substrate, fluorescence | AID 624325 | shares compounds with FAS-TE inh | actives 45% (n = 2,300) | inhibition, % at 15 µM;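 active means compounds inhibiting the enzyme by at least 50% at 15 µM in any one of the replicates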
ADAM10 confirm: human ADAM10 inhibition, confirmation | shares compounds with ADAM10 inh | actives 1% (n = 2,100) | inhibition, % at 6.95 µM | ADAM10 QFRET peptide cleavage, EDANS fluorescence;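 active means inhibition above about 20% chosen separately for each screening run, limit read from the data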
ADAM17 ctr: counter-screen for ADAM10 exosite inhibitors: inhibitors of human ADAM17; shares compounds with ADAM10 inh; ADAM17 QFRET peptide cleavage, EDANS fluorescence; inhibition, % at 6.95 µM; actives 0.5% (n = 2,100); AID 743214;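 active means mean triplicate inhibition above the solvent-only control wells' mean plus 3 SD, cut at about 12% in these data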
ADAM10 counter: ADAM10 inhibition, counter-screen for ADAM17 exosite hits; shares compounds with ADAM17 inh; recombinant ADAM10, EDANS/DABCYL FRET peptide cleavage, 3 h; inhibition, % at 6.95 µM; actives 47% (n = 2,900); AID 743256;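 active means mean inhibition over the triplicate runs exceeds the activity threshold set in the earlier primary screen, cut at about 20% in these data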
ADAM17 confirm: human ADAM17 inhibition, confirmation; recombinant ADAM17, EDANS/DABCYL QFRET peptide cleavage; AID 743257; inhibition, % at 6.95 µM; actives 65% (n = 2,900); shares compounds with ADAM17 inh;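 active means mean inhibition across replicates above the hit cutoff set in the primary screen, cut at about 8.5% in these data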
Numbers stand for hits; 0 = inactive; - = not tested or not shown. Sampled rows, rich in hits. Any-hit rate of the full collection: about 2%.

SMILES | ADAM17 inh | NPR2 activator | FAS-TE inh | GC-A act | ADAM10 inh | ADAM10 confirm | ADAM17 ctr | others
Cc1ccc(-c2ccc(CN3C(CC(C)C)C(=O)N(Cc4cn(CCC5OCCO5)nn4)CCS3(=O)=O)cc2)cc1 (centres undefined) | 9.8 | 0 | 0 | 0 | 26 | 0 | 0 | ADAM10 counter=26;ADAM17 confirm=23
CCN(CC)CCSc1nc2c([nH]1)c(=S)n(C)c(=O)n2C | 0 | 0 | 0 | 0 | 0 | - | -
FC(F)(F)c1cccc(NC(=S)NNC(=S)NCc2ccccc2)c1 | 12 | 0 | 0 | 0 | 20 | 0 | 0 | ADAM10 counter=31;ADAM17 confirm=19
CC(C)(C)OC(=O)N1CCC(N[C@@H](Cc2c[nH]c3ccccc23)C(=O)NCCc2c[nH]c3ccccc23)(C(=O)NC2CCCCC2)CC1 | 9.2 | 0 | - | 0 | 26 | 0 | 0 | ADAM10 counter=29;ADAM17 confirm=15
Cc1ccc(S(=O)(=O)NCCC(c2ccccc2)c2ccco2)cc1 (centres undefined) | 0 | 0 | 0 | 0 | 0 | - | -
COc1ccc(OC(F)(F)F)cc1CC1(C)C(=O)Nc2ccc(S(=O)(=O)NC3CCCCC3)cc21 (centres undefined) | 10 | 0 | 0 | 0 | 23 | 0 | 0 | ADAM10 counter=40;ADAM17 confirm=18
O=C1C2ON(c3ccccc3)C(c3cccnc3)C2C(=O)N1c1ccccc1 (centres undefined) | 0 | 0 | 0 | 0 | 0 | - | -
CC(C)(C)c1ccc2c(c1)OC(C(=O)N/N=C\c1ccccn1)CO2 (centres undefined) | 12 | 0 | 0 | 0 | 21 | 0 | 0 | ADAM10 counter=0;ADAM17 confirm=0
N#Cc1c(-c2ccccc2)c(-c2ccccc2)nn(CC(=O)NNC(=O)Nc2ccc(Cl)cc2)c1=O | 14 | 0 | 76 | 0 | 0 | - | - | FAS-TE inh conf=78;ADAM10 counter=23;ADAM17 confirm=19
CCCN(CCC)C(=S)NC(=O)c1ccc(-c2ccccc2)cc1 | 0 | 0 | 0 | 0 | 24 | 0 | 0
COc1ccc(-c2ccc3c(c2)S(=O)(=O)c2cccc(C(=O)N4CCN(c5ccccn5)CC4)c2C3=O)cc1OC | 0 | 0 | 0 | 0 | 0 | - | -
CCOc1cc(CCNC(=O)c2cc3ccsc3n2C)ccc1OC | 0 | 0 | - | 0 | 0 | - | -
CC(C)C[C@H](NC(=O)c1nccs1)C(=O)N1CCC[C@H]1C(=O)NCc1ccccc1 | 0 | 0 | - | 0 | 0 | - | -
CC(=O)CC[C@H]1CC[C@]2(CCCN(C(=O)C3CCCC3)C2)O1 | 0 | 0 | - | 0 | 0 | - | -
Cc1onc(-c2c(F)cccc2Cl)c1C(=O)Nc1cc(S(=O)(=O)N2CCCCC2)ccc1O | 12 | 0 | 0 | 0 | 27 | 0 | 0 | ADAM10 counter=40;ADAM17 confirm=18
Cc1ccc(NC(=S)NC(=O)C2CCCCC2)c(Br)c1 | 15 | 0 | 0 | 0 | 33 | 0 | 0 | ADAM10 counter=0;ADAM17 confirm=9.3
Cc1ccc(C(=O)Nc2cccc([N+](=O)[O-])c2)cc1S(=O)(=O)Nc1ccc(NC(=O)c2ccccc2)cc1 | 15 | 0 | 0 | 0 | 37 | 0 | 0 | ADAM10 counter=35;ADAM17 confirm=23
CCCC1CCC2(CC1)CCC2OC(=O)Nc1ccccc1C (centres undefined) | 0 | 0 | - | 0 | 0 | - | -
O=C(COC(=O)CCCOc1ccc(Cl)cc1Cl)Nc1cccc(Cl)c1 | 12.8 | 0 | 0 | 0 | 23.0 | 0 | 0 | ADAM10 counter=37.7;ADAM17 confirm=20.2
CC(C)(C)OC(=O)CNC(=O)c1nc[nH]c1C(=O)NCc1ccc(CNC(=O)OC(C)(C)C)cc1 | 0 | 0 | 0 | 0 | 0 | - | -
COc1ccc(-c2cc(C3CCN(CC(O)C(F)(F)F)CC3)[nH]n2)cc1 (centres undefined) | 0 | 0 | 0 | 0 | 0 | - | -
CCCOc1ccc(NC(=O)CC2C(=O)N(Cc3ccccc3)C(=S)N2Cc2cccs2)cc1 (centres undefined) | 13 | 0 | 0 | 0 | 26 | 0 | 0 | ADAM10 counter=30;ADAM17 confirm=16
CC[C@@H]1C(c2ccc(F)cc2)=NN(c2ccccc2)[C@H]1C(=O)N1CCOC1=O | 0 | 0 | 0 | 0 | 0 | - | -
C=CC(=O)N1C/C(=C/c2ccc(F)cc2)C(=O)/C(=C\c2ccc(F)cc2)C1 | 11 | 0 | 0 | 0 | 20 | 0 | 0 | ADAM10 counter=21;ADAM17 confirm=14
CC(C)(C)OC(=O)NCCCCCNC(=O)c1ncn(Cc2ccccc2)c1C(=O)NCCCCCNC(=O)OC(C)(C)C | 13 | 0 | 0 | 0 | 20 | 0 | 0 | ADAM10 counter=31;ADAM17 confirm=16
SMILES | ADAM17 inh | NPR2 activator | FAS-TE inh | GC-A act | ADAM10 inh | ADAM10 confirm | ADAM17 ctr | others
Cc1cccc(NC(=S)NNc2ncc(C(F)(F)F)cc2Cl)c1 | 13 | 0 | 0 | 0 | 21 | 0 | 0 | ADAM10 counter=0;ADAM17 confirm=0
O=C(CSc1nc2ccccc2[nH]1)Nc1ccc(F)c(F)c1 | 10 | 0 | 0 | 0 | 21 | 0 | 0 | ADAM10 counter=0;ADAM17 confirm=0
COc1ccccc1-c1nnc(SC/C(O)=C(\C#N)c2nc3ccccc3[nH]2)n1C1CCCCC1 | 8.7 | 0 | 0 | 0 | 28 | 0 | 0 | ADAM10 counter=0;ADAM17 confirm=0
O=C(Cn1ncc2c3ccccc3n(Cc3cccc(Cl)c3)c2c1=O)NCC1CCCO1 (centres undefined) | 0 | 0 | 0 | 0 | 0 | - | -
Cc1noc(C)c1COc1ccc(C(=O)OCc2nnc(-c3ccc(Cl)cc3)o2)cc1 | 12 | 0 | 0 | 0 | 22 | 0 | 0 | ADAM10 counter=21;ADAM17 confirm=14
FC(F)(F)c1cccc(NC(=S)NCC2COc3ccccc3O2)c1 (centres undefined) | 9.2 | 0 | 0 | 0 | 28 | 0 | 0 | ADAM10 counter=44;ADAM17 confirm=18
O=C(Nc1ccc(Cl)cc1)Nc1ccccc1C(=O)N1CCCC1 | 0 | 0 | - | 0 | 0 | - | -
Cc1ccc(S(=O)(=O)Nc2ccc(SC(F)F)cc2)c(C)c1 | 11.4 | 0 | 0 | 0 | 26.6 | 0 | 0 | ADAM10 counter=23.4;ADAM17 confirm=11.1
O=C(CSc1cn[nH]n1)Nc1nc2ccccc2s1 | 0 | 0 | 0 | 0 | 20 | 0 | 0
CN(c1ccc(OCC(=O)OCC(=O)Nc2ccc(Br)cc2)cc1)S(=O)(=O)c1cccs1 | 12 | 0 | 0 | 0 | 20 | 0 | 0 | ADAM10 counter=31;ADAM17 confirm=16
N#CC1=C(N)NC(SCC(=O)c2ccc(Br)cc2)=C(C#N)C12CCCCC2 | 12.6 | 0 | 0 | 0 | 21.8 | 0 | 0 | ADAM10 counter=41.7;ADAM17 confirm=18.6
CCOc1ccc(N(CC(=O)Nc2c(C)n(C)n(-c3ccccc3)c2=O)S(=O)(=O)c2ccc(C)c(C)c2)cc1 | 0 | 0 | - | 0 | 0 | - | -
O=C1[C@H]2C(c3ccccc3)=NN(c3ccccc3)[C@H]2C(=O)N1c1ccccc1 | 0 | 0 | 0 | 0 | 0 | - | -
Cc1ccc(NC(=O)c2ccccc2)cc1C | 0 | 0 | 0 | 0 | 0 | - | -
COc1cccc(S(=O)(=O)N(C)C[C@@H]2Oc3cc(Br)ccc3S(=O)(=O)N([C@@H](C)CO)C[C@@H]2C)c1 | 0 | 0 | 0 | 0 | 0 | - | -
